Assay outcomes as filed in PubChem BioAssay.
Only some compounds are listed: those with a hit (about 4.1% of all), similar ones and a draw of the others.
DAX1 inh-1 – inhibitors of DAX1 repression of SF-1 activated StAR promoter. HEK293T StAR-luciferase reporter, SF-1/DAX-1 repression relief. inhibition, % at 6.8 µM. actives 1.1% (n = 370,000). AID 652010;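 active = inhibition above the mean over all tested compounds plus 3 SD, cut at about 3.6% in these data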;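 also: 0% = DAX-1 cells with DMSO and 100% = cells lacking DAX-1 with DMSO; higher inhibition means more luminescence from relief of DAX-1 repression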
DAX1 inh-2 – inhibitors of human orphan nuclear receptor DAX1 (NR0B1). HEK293 Gal4-DAX1 luciferase reporter, luminescence. actives 0.99% (n = 340,000). inhibition, % at 6.75 µM. AID 504766;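 active = inhibition above the mean over all tested compounds plus 3 SD, cut at about 4.2% in these data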;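 also: 0% = DAX1-transfected cells with DMSO and 100% = empty-vector control cells with DMSO; inhibition shows as a rise in luminescence from relieved DAX1 repression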
ssDAF-12 act – activates DAF-12 receptor from parasite S. stercoralis | HEK293 ssDAF-12/GRIP1 lit1-tk-luc reporter, luminescence; % of 3 µM dafachronic acid response | activation, % at 6.8 µM | actives 1% (n = 370,000) | AID 652126;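 active = activation above the mean over all tested compounds plus 3 SD, cut at about 0.9% in these data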;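 also: 0% = DMSO-only wells and 100% = 3 µM delta7-dafachronic acid wells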
hgDAF-12 ag – agonists of H. glycines DAF-12 nuclear receptor; HEK293 GAL4-hgDAF12 UAS-luciferase reporter, agonist luminescence; normalized to butyrate control; activation, % at 6.8 µM; actives 1.8% (n = 370,000); AID 687014;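 active = activation above a cutoff set at the mean of all screened compounds plus 3 SD, cut at about 10% in these data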;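 also: 0% = DMSO wells and 100% = sodium butyrate wells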
hcDAF12 agonist – activators of H. contortus DAF-12 nuclear receptor | activation, % at 6.8 µM | actives 1.4% (n = 370,000) | AID 652067 | HEK293 hcDAF-12 lit1-tk-luc reporter, luminescence; 0% DMSO, 100% Δ7-dafachronic acid;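 active = activation above the mean of all tested compounds plus 3 SD, cut at about 5.5% in these data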;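 also: 100% = response to 3 µM Δ7-dafachronic acid high control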
LXRb hcDAF ctr – LXR-beta agonism as hcDAF-12 counter-screen; HEK293 Gal4-LXR tk-luc reporter, luminescence, 24 h; normalized: DMSO 0%, positive control 100%; 3,400 tested, under 10 active; shares compounds with hcDAF12 agonist; activation, % at 6.8 µM;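 active = mean percent activation of the reporter above a cutoff set as the average over tested compounds plus their standard deviation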
Target sequence (P55055 whole entry, looked up, the tested form may be a part): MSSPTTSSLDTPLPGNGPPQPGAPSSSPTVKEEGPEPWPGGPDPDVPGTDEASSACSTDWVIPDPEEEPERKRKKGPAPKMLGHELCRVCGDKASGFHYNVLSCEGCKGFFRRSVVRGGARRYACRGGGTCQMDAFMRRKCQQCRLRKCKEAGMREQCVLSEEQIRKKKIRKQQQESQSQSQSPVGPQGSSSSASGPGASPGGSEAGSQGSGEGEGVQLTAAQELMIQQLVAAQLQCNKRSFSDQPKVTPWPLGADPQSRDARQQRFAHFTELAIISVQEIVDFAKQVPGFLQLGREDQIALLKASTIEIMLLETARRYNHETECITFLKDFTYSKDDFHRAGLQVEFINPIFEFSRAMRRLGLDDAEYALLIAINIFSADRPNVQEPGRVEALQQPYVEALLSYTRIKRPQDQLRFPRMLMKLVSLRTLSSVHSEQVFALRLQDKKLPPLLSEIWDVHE
hcDAF12 conf – hcDAF-12 agonism, confirmation assay. shares compounds with hcDAF12 agonist. HEK293 hcDAF-12 lit1-tk-luc reporter, luminescence; % of Δ7-dafachronic acid response. activation, % at 6.8 µM. actives 61% (n = 3,400);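 active = mean activation across triplicate tests above the threshold derived from the earlier primary screen, cut at about 5.5% in these data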;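 also: 0% = DMSO only wells and 100% = 3 µM Δ7-dafachronic acid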
Numbers without * were called inactive; . = no result shown.

SMILES | DAX1 inh-1 | DAX1 inh-2 | ssDAF-12 act | hgDAF-12 ag | hcDAF12 agonist | LXRb hcDAF ctr | hcDAF12 conf
COC(=O)c1ccc(OC)c(Cn2c(=O)n(C)c(=O)c3ccccc32)c1 | 0 | 0 | -1 | 0 | -2 | . | .
O=C(c1cccs1)c1ccc(-c2cccs2)s1 | 3 | -1 | 2.1* | 17* | 14* | 2 | 14*
O=C1C(C=NCc2ccco2)=C(O)c2ccccc21 | 3 | 4.3* | 1.4* | 15* | 13* | 1 | 12*
COC(=O)CC#C[C@@H](C)[C@H](NS(=O)(=O)c1ccc(C)cc1)C(C)(C)C | 0 | . | -1 | -1 | -2 | . | .
Cc1cccc(C(=O)NNC(=O)c2ccc(NS(=O)(=O)c3cccs3)cc2)c1C | -1 | 0 | -1 | -1 | -1 | . | .
CC(=O)OCC[C@H](NS(=O)(=O)OCC(Cl)(Cl)Cl)c1ccccc1 | 0 | 1 | 0 | -1 | 1 | . | .
NC(=O)C1CCN(CC(O)COCc2ccccc2Cl)CC1 (configuration not stated) | 0 | -1 | 0 | -3 | -3 | . | .
O=C(Cc1ccccc1[N+](=O)[O-])Nc1ccc(S(=O)(=O)N2CCCC2)cc1 | 1 | 1 | 1.0* | 2 | 9.7* | 0 | 5
COc1ccc(C2CC=C(C(C)=O)CN2S(=O)(=O)c2ccccc2)cc1 (configuration not stated) | -2 | . | -1 | -2 | -2 | . | .
C=CCn1c(COc2ccc(C)cc2)nnc1SCC(=O)c1ccc(-c2ccccc2)cc1 | -2 | . | -1 | 2 | -2 | . | .
CC(C)(C)NC(=S)N/N=C/c1cc(Br)c(O)c(Br)c1 | 0 | 2 | 1 | 1 | 7.4* | 0 | 1
Oc1ccc(Br)cc1-c1cc(-c2ccccc2)n[nH]1 | 0 | -1 | 1.6* | 5 | 8.1* | 0 | 5
O=C1C=C(Nc2ccc(O)cc2)C(=O)c2ccccc21 | -1 | 0 | 1 | 7 | 8.8* | 1 | 6.6*
CC(=O)Oc1ccc(Cl)cc1/C=C/c1ccc2ccccc2n1 | 2 | 1 | 1 | 11* | 8.4* | 1 | 6.2*
Cc1cc(=O)oc2cc(NC(=O)c3ccccc3OC(F)F)ccc12 | 2 | 0 | 1.6* | 10 | 7.3* | 0 | 9.6*
Cc1nc2ccc(N=NC3=C(O)CC(C)(C)CC3=O)cc2s1 | 1 | 1 | 1.6* | 12* | 8.0* | 2 | 7.5*
Cc1ccc(Cl)cc1-c1cc(C(=O)N2CCN(c3ccncc3)CC2)[nH]n1 | 1 | . | 0 | -1 | 2 | . | .
COc1ccc(OC)c(N=c2oc3cc(O)ccc3cc2C(N)=O)c1 | -1 | 0 | -2 | 1 | -1 | . | .
CN(C)C(=O)c1cccc(-c2cnc3c(NC=O)cc(-c4ccccc4N(C)C)cn23)c1 | 1 | . | -1 | 0 | 0 | . | .
O=C(NCc1ccccc1)[C@@H]1CCCN1C(=O)[C@H]1CCCN1C(=O)c1ccccc1 | 0 | . | -1 | 1 | -1 | . | .
O=C(Cc1ccc(O)cc1)NC1CCCCCC1 | 1 | 0 | 0 | 8 | 6.8* | 0 | 4
Nn1nnc2ccccc21 | 1 | 2 | -1 | 8 | 1 | . | .
Oc1csc(Cc2nc(-c3ccc(Br)cc3)cs2)n1 | 2 | 2 | 0 | 12* | 8.8* | 0 | 7.6*
COc1ccc(S(=O)(=O)Nc2c(C(=O)O)[nH]c3ccccc23)cc1OC | 0 | 0 | 2.0* | 6 | 7.9* | 0 | 5
COc1cccc(NC(=O)Nc2ccncc2)c1 | 0 | 0 | -1 | 2 | 6.8* | 0 | 0
SMILES | DAX1 inh-1 | DAX1 inh-2 | ssDAF-12 act | hgDAF-12 ag | hcDAF12 agonist | LXRb hcDAF ctr | hcDAF12 conf
C[C@H]1[C@@H](NCc2cccs2)CC[C@@]23CCCN2C(=O)CCC[C@@H]13 | . | . | -2 | 3 | 3 | . | .
C=CCn1c(SCC(=O)Nc2ccc(-c3nc4ccc(C)cc4s3)cc2)nnc1-c1ccncc1 | 2 | 0 | -1 | 13* | 7.0* | 0 | 2
CCN(C(=S)Nc1cc(S(=O)(=O)N2CCOCC2)ccc1Cl)c1cccc2ccccc12 | -1 | 0 | 1.2* | 0 | 6.8* | 0 | 1
Cc1nnc(SCc2nc3ccccc3s2)n1-c1ccccc1 | 2 | 3 | 1.2* | 7 | 7.6* | 1 | 9.5*
COc1cc([N+](=O)[O-])cc(/C=N/NC(=O)Cn2nc(C)cc2C)c1O | 0 | 1 | -2 | -1 | -2 | . | .
CCN=C1NN=C(c2ccc(C)cc2)CS1 | 1 | 0 | 0 | 8 | 2 | . | .
CCCCCCCCNS(=O)(=O)CC1NCc2ccc(C)cc21 (configuration not stated) | 0 | . | -2 | 2 | 1 | . | .
Cc1cc(Cl)ccc1OCC(=O)NCCOC(=O)Nc1sc(=S)n(C)c1C | 0 | -1 | 0 | 1 | 6.9* | 0 | -1
Cc1ccccc1NCc1nc2ccccc2n1C | 3 | 3 | 1.0* | 10 | 8.4* | 1 | 6.2*
c1ccc2c(C(c3nnnn3-c3ccc4c(c3)OCCO4)N3CCCCC3)ccnc2c1 (configuration not stated) | 0 | . | -1 | 0 | -2 | . | .
COc1ccc(-c2cc(-c3ccccc3)c(-c3ccccc3)nn2)cc1 | 1 | . | 0 | 5 | 3 | . | .
C(=N\N=C\c1cccnc1)/c1cccnc1 | . | 0 | . | . | . | . | .
CCn1ncc(/C=N/NC(=O)c2cc(Cl)ccc2OC)c1C | 0 | 0 | -1 | 0 | 8.3* | 0 | 1
COC(=O)/C(C#N)=C/c1c[nH]c2ccccc12 | 0 | 3 | 0 | 10 | 8.1* | 1 | 9.9*
CCCS(=O)(=O)n1nc(-c2ccccc2)cc1N | 1 | 0 | -1 | 1 | 9.9* | 0 | 2
O=C(OCc1ccccc1)N1CCCCC1c1c(Cl)cccc1Br (configuration not stated) | -1 | . | -1 | 0 | -2 | . | .
F[B-](F)(F)COCc1ccccc1C#Cc1ccccc1 | 1 | . | -1 | 7 | -2 | . | .
COC(=O)c1cc2c(c3c4ccccc4n(S(=O)(=O)c4ccccc4)c13)C(=O)N(Cc1ccc(C(F)(F)F)cc1)C2 | 0 | . | 0 | 2 | 1 | . | .
